PLCg1 inh: PLC-gamma1 (human) inhibition, primary screen; P19174; purified PLC-gamma1, fluorogenic substrate, fluorescence; inhibition, % at 12.2 µM; actives 0.84% (n = 370,000); AID 720700; in the data active = inhibition above about 9.5%
PLCb3 inh: blocks human PLC-beta3 enzyme activity; Q01970; Purified PLC-beta3, fluorogenic substrate, fluorescence; inhibition, % at 12.2 µM; actives 0.18% (n = 370,000); AID 720704;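 also: 0% = median of compound wells on plate and 100% = full blocker control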
ADAM17 inh: inhibitors of human ADAM17 | recombinant ADAM17, EDANS/DABCYL FRET peptide cleavage | inhibition, % at 6.95 µM | actives 0.83% (n = 370,000) | AID 720648;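 active = inhibition above the mean of compounds lying between control limits plus 3 SD, set per campaign, cut at about 8.5% in these data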;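 also: 0% = DMSO-only wells as the low control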
ADAM10 inh: inhibitors of human ADAM10 | O14672 | recombinant ADAM10, EDANS/DABCYL FRET peptide cleavage, 3 h | inhibition, % at 7 µM | actives 0.62% (n = 370,000) | AID 720582;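 active = inhibition above a per-campaign cutoff equal to the mean of compounds falling between control-based bounds plus 3 SD, cut at about 20% in these data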;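 also: 0% = DMSO wells while the 100% control is not disclosed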
proKLK7 act: activates the human kallikrein-7 zymogen. activation, % at 7 µM. P49862. actives 0.9% (n = 370,000). purified proKLK7, EDANS-DABCYL substrate fluorescence; 100% is mature enzyme control, 0% vehicle;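 active = activation above the mean of all tested compounds plus 3 SD, computed per campaign excluding outliers beyond control limits, cut at about 13% in these data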
HGIII-sPLA2 inh: Inhibits HGIII-sPLA2 liposome hydrolysis, primary screen; QFRET BODIPY PC-A2 liposome hydrolysis, fluorescence; inhibition, % at 12.2 µM; actives 0.56% (n = 370,000); AID 743126;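 active = inhibition above mean plus 3 SD of compounds lying within the high and low control bounds, cut at about 19% in these data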;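 also: 0% = median of test compound wells and 100% = no enzyme DMSO wells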
PLCgamma1 ctr: inhibits human PLC-gamma1 in PLC-beta3 counter-screen. shares compounds with PLCg1 inh. purified PLC-gamma1, fluorogenic substrate, fluorescence. inhibition, % at 12.3 µM. actives 3.1% (n = 3,300); in the data active = inhibition above about 9.5%
PLCb3 confirm: confirmation of human PLC-beta3 inhibitors; shares compounds with PLCg1 inh; purified PLC-beta3, fluorogenic substrate fluorescence; inhibition, % at 12.3 µM; actives 1% (n = 3,300)
An asterisk follows results filed as active; . = not tested or not shown. In the library only some 3.4% were active in any assay of this set; here they are far more common. Rule as the data show it, unless noted: active = inhibition above about 11%; inactive = the rest.

SMILES	PLCg1 inh	PLCb3 inh	ADAM17 inh	ADAM10 inh	proKLK7 act	HGIII-sPLA2 inh	PLCgamma1 ctr	PLCb3 confirm
COC(=O)C1=C(C)N(C)C(=NCC2CC2)NC1CCc1ccccc1 (centres undefined)	3	4	2	-1	0	2	.	.
COc1ccc(-c2cc(C3CCN(CC(O)C(F)(F)F)CC3)[nH]n2)cc1 (centres undefined)	3	-6	1	-4	0	-19	.	.
CC(C)CCN1CCN(CC#Cc2ccccc2)CC1CCO (centres undefined)	-2	1	-2	5	0	5	.	.
CC(=O)C1=C(C)OC2(O)c3ccccc3C(=O)C12O (centres undefined)	5	-7	-1	-13	0	1	.	.
CSc1nc2c(c(C(F)(F)F)n1)CC(C)CC2 (centres undefined)	9.6*	-3	1	-2	0	1	2	1
O=S(=O)(NCCOCCNS(=O)(=O)c1ccccc1)c1ccccc1	11*	5	5	3	0	-12	6	-2
Cc1ccc(Cl)cc1NC(=O)Nn1cnnc1	1	-5	-4	0	-1	7	.	.
COc1ccc(CNCCC(c2ccccc2)c2ccc(OC(C)C)cc2)cc1OC (centres undefined)	11*	7	-1	0	0	-8	1	4
CCCCOC(=O)CSc1nc2c(c(=O)[nH]c(=O)n2C)n1C/C=C(\C)Cl	13*	6	3	0	0	7	2	3
Cc1cc(C(=O)NNC(=S)NCc2ccccc2)cs1	-1	13*	7	9	0	19	-9	5
CCn1c(SCC(N)=O)nnc1-c1ccc(OC)c(OC)c1	13*	7	6	9	0	8	-4	-1
CC(=O)Nc1ccc(NC(=O)COC(=O)c2ccc(C)s2)cc1	11*	-2	1	-1	0	-2	-4	2
Cc1cc(CSC(=N)N)c(CSC(=N)N)cc1C	8	3	1	6	0	8	.	.
Cc1ccc(-c2nnc(SC(C)C(=O)NCC3CCCO3)nc2-c2ccc(C)cc2)cc1 (centres undefined)	1	0	3	7	0	-5	.	.
O=C(O)c1cccc(Nc2ccncc2[N+](=O)[O-])c1	11*	6	3	-4	0	4	-8	-2
CC(C)c1ccc(NC(=O)c2cccc(NC3=NC4CS(=O)(=O)CC4S3)c2)cc1 (centres undefined)	9.6*	0	8	20	0	-6	2	-1
O=C(O)C1CCCCN1C(=O)c1ccc(S(=O)(=O)N2CCCC2)cc1 (centres undefined)	9.7*	1	3	-21	0	12	-3	0
COc1ccccc1NS(=O)(=O)c1ccc(OC)c([N+](=O)[O-])c1	3	2	2	-4	0	-7	.	.
CC(C)NC(=O)[C@H](CSCc1ccccc1)N1Cc2ccccc2C1=O	2	1	-3	-6	-1	11	.	.
Cc1ccc(NC(=O)CSc2nnc(C3CCCCC3)n2N)cc1F	13*	3	4	13	1	-16	-3	1
COc1cccc(C(O)c2ncc(-c3ccc(Cl)cc3)[nH]2)c1 (centres undefined)	5	0	-1	-19	0	-3	.	.
Cc1sc2nc(C3CC3)nc(NCCNS(=O)(=O)c3ccccc3)c2c1C	9.6*	6	6	3	-1	-18	-2	0

High-throughput results from PubChem.
